# Laboratory results reported in publication PMC4336329 (PLoS ONE, 2015).
# About 14,000 (4.5%) of roughly 310,000 compounds showed an effect of 50% or more. Effects have a minus sign here. The list comes from a sample in which strong results are over-represented; it also holds similar structures and randomly drawn compounds.
# Target: human ether-à-go-go-related gene (hERG) potassium channel (human, UniProt Q12809)
# Experiment: primary screen, population patch clamp on CHO cells stably expressing hERG; higher = less effect of the substance
# 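Note: peak tail current of the secondary pulse compared with the same well before compound.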
# human ether-à-go-go-related gene (hERG) potassium channel, sequence (Q12809 whole entry, looked up): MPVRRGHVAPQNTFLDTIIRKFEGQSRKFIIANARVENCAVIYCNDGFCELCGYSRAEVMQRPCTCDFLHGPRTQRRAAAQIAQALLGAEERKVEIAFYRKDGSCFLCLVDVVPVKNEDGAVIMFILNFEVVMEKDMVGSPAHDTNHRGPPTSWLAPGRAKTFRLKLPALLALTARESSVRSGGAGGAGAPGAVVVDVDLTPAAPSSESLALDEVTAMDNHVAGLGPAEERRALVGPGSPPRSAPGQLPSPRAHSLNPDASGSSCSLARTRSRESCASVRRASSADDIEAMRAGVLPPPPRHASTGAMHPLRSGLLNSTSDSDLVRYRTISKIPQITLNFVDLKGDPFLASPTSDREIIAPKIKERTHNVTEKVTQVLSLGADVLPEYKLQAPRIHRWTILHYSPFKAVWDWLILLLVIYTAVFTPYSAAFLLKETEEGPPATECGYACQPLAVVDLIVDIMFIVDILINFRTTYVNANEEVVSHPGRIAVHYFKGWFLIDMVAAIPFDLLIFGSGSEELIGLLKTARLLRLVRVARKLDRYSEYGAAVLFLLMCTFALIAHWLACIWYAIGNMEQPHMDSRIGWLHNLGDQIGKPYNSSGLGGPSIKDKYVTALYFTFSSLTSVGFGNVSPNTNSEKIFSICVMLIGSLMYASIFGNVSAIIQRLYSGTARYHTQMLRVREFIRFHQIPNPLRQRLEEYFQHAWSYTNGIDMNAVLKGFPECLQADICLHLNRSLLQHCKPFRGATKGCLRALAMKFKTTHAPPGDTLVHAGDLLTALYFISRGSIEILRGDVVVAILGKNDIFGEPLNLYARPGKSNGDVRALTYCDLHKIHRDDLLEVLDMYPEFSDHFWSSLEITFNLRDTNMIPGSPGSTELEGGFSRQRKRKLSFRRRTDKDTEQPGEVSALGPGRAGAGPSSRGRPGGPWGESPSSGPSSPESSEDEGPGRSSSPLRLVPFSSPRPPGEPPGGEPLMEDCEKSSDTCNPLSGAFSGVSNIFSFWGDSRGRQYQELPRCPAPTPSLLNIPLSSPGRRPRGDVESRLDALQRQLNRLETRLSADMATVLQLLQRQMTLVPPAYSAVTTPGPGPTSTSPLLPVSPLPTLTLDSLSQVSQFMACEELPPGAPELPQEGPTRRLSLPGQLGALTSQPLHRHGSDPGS
row,Structure (SMILES),"hERG current change (%, negative = inhibition) at 10uM"
1,COc1ccc(C(=O)NC(=S)Nc2ccccc2F)cc1,9.53%
2,COc1ccc(C(=O)N2CCC(C(=O)Nc3cccc(C)c3)CC2)cc1OC,-38.9%
3,Cc1ccc(NC(=O)CCS(=O)(=O)c2cccc3nonc23)c(Br)c1,6.97%
4,CCn1ncc(-c2csc(N)n2)c1C,0.511%
5,CC(C)(C)C(=O)Nc1cc2c3c(c1)CC(=O)N3CCC2,18.3%
6,Cc1cccc(NC(=O)COC(=O)c2ccc([N+](=O)[O-])o2)c1C,8.7%
7,CCC(=O)N1CCN(c2ccccc2NC(=O)c2cccs2)CC1,-50.4%
8,O=c1[nH]c(=O)n(-c2ccccc2F)c(O)c1C=NCCC1=CCCCC1,25.6%
9,CCOc1ccc(NS(=O)(=O)c2ccc(OC)c(NC(=O)c3ccc4c(c3)OCCO4)c2)cc1,-2.7%
10,COc1ccc(S(=O)(=O)Nc2cc3c4c(c2)CC(=O)N4CCC3)cc1C,-4.48%
11,CCN(CC)C(=O)/C(=C/c1ccc2c(c1)OCO2)NC(=O)c1ccc(Br)cc1,-70.5%
12,Nc1ccc([N+](=O)[O-])cc1C(=O)NNC(=O)c1ccco1,25.9%
13,CCCNC(=O)[C@H]1N2C(=O)c3c(ccc(OC)c3OC)C2SC1(C)C (stereo partly shown),16.4%
14,Cl.O=C(c1ccccc1)N1CCN(CC(O)COc2cccc3ccccc23)CC1 (stereo not shown),-28.1%
15,Cc1sc2nc(C3CC3)nc(N3CCN(C(=O)c4ccc(F)cc4)CC3)c2c1C.Cl,-69.8%
16,CC(=O)N1CCCN(C(=O)c2cc(COc3c(F)cccc3F)on2)CC1,6.58%
17,O=C(N/C(=C/c1ccco1)C(=O)N1CCCC1)c1cccs1,-0.326%
18,CCCn1c2ccccc2c2cnn(CC(=O)NC3CCCCC3C)c(=O)c21 (stereo not shown),11.7%
19,CSc1ccc(C(=O)C2CCCN(C)C2)cc1 (stereo not shown),-23.1%
20,CCN1CCCC1CNCc1cccc(OC)c1OCc1ccccc1.Cl (stereo not shown),-26.9%
21,Cl.O=C(Nc1cc(F)cc(F)c1)c1ccc(NCCCN2CCCCCC2)c([N+](=O)[O-])c1,-72.1%
22,OCC1(CCc2ccccc2)CCN(Cc2cc(Cl)ccc2O)CC1,-49.5%

row,Structure (SMILES),"hERG current change (%, negative = inhibition) at 10uM"
1,Cl.Fc1ccccc1COc1ccc(Br)cc1CNCc1ccncc1,-70.2%
2,Cn1cccc1/C=C1\SC(=O)N(c2ccc(O)cc2)C1=O,0.777%
3,COc1cccc(CNC(=O)CCNS(=O)(=O)c2ccc(Br)s2)c1,-10.2%
4,O=C(CSc1nc2ccccc2nc1N1CCOCC1)N1CCN(c2ccccc2)CC1,-39.2%
5,COc1ccc(/C=C2/CCc3ccccc3C2=O)cc1CN1CCOCC1,-59.6%
6,c1ccc(-c2nc3ccccn3c2NCc2ccc3c(c2)OCO3)cc1,-36.1%
7,CCN(CC(O)COc1ccc(OCC(O)CN(CC)C2CCCCC2)cc1)C1CCCCC1 (stereo not shown),22.2%
8,CCOC(=O)N1CCc2c(sc(NC(=O)CN3CCOCC3)c2C(=O)Nc2ccccc2)C1,-68.8%
9,OCC1(CCc2ccccc2)CCN(Cc2cc(F)ccc2-n2cccn2)CC1,-78.1%
10,N#Cc1cccc(NC(=O)CN2C(=O)NC(Cc3ccccc3)C2=O)c1 (stereo not shown),2.91%
11,CN(C)C=O.COc1ccccc1NC(=O)C1=C(C)NC(=O)NC1c1ccccc1[N+](=O)[O-] (stereo not shown),7.42%
12,C/C(=N\OCc1ccc(C#N)cc1)c1ccccc1,12.1%
13,COc1cc(OC)c(OC)cc1CNCCNC(=O)c1nonc1N.Cl,-0.502%
14,CCc1ccc(OCC(=O)Nc2ccc(CN3CCCCC3)cc2)cc1,-18%
15,FC(F)Oc1ccc(NC(=S)NCc2cccnc2)cc1,-2.69%
16,COc1ccc(CCC(=O)NC2CCCN(Cc3ccc(Cl)cc3)C2)cc1OC (stereo not shown),-48.2%
17,Cc1ccc(C(=O)N/C(=C\c2ccc(-c3ccccc3[N+](=O)[O-])o2)C(=O)NCCN(C)C)cc1,-55.4%
18,O=C1c2ccccc2C(=O)N1CCC(c1ccc(F)cc1)c1ccco1 (stereo not shown),-6.1%
19,CCC(=O)Nc1cc(-c2nn(CC(=O)N3CCCCC3)c(=O)c3ccccc23)ccc1N1CCOCC1,3.05%
20,COC(=O)C1=C(c2ccc(OC)c(OC)c2)C[C@@H]2CC[C@H]1N2C(=O)N1CCC(C)CC1,5.39%
21,COc1cc(NC(=O)CSCc2ccccc2)c(C(=O)O)cc1OC,11.2%
